PubChem BioAssay (Tox21)
Results filed as inconclusive are left out. Entries that show only a call come without a potency. The source made the active and inactive calls. Calls follow the shape of the full dose curve.

Assay: p53 small molecule agonists, cell-based qHTS assay: qHTS cell viability counter screen (AID 1963581); also: nearly all actives have a fitted effect of over 45% in size
Details: p53RE-bla HCT-116 viability, ATP luminescence, 16 h; series mostly up to 66 µM
Source text: National Center for Advancing Translational Sciences [NCATS]
Division of Preclinical Innovation [DPI]
U.S. Environmental Protection Agency [EPA]
National Institutes of Environmental Health Sciences [NIEHS]
National Toxicology Program [NTP]
U.S. Food and Drug Administration [FDA]
p53, a tumor suppressor protein, is activated following cellular insult, including DNA damage and other cellular stresses. The activation of p53 regulates cell fate by inducing DNA repair, cell cycle arrest, apoptosis, or cellular senescence. The activation of p53, therefore, is a good indicator of DNA damage and other cellular stresses. The CellSensor p53RE-bla HCT-116 cell line (Invitrogen) contains a stably integrated beta-lactamase reporter gene under control of the p53 response elements. The activation of the reporter gene under culture conditions can be detected by fluorescence intensity. This cell line was used to screen the Tox21 compound library in a 1536-well plate format and to identify agonists that activate the p53 signaling pathway. The cytotoxicity of the Tox21 compound library against the p53 RE-bla HCT-116 cell line was tested in parallel by measuring the intra cellular ATP content in the same wells.
Tox21 Assay Protocol Summary:
The p53RE-bla cells were dispensed at 4,000 cells/5 ul/well in 1536-well black wall/clear bottom plates using a Multidrop dispenser. After the assay plates were incubated at a 37 C/5% CO2 incubator for 5 hours, 23 nL of compounds dissolved in DMSO, positive controls or DMSO only was transferred to the assay plate by a pin tool. The plates were incubated at 37 C for 16 hours. After 1 uL of LiveBLAzerTM B/G FRET substrate was added using a Flying Reagent Dispenser, the plates were incubated at room temperature for 2 hours, and fluorescence intensity was measured by an Envision plate reader. For cell viability readout that measures cytotoxicity, 4 ul/well of CellTiter-Glo reagent was added into the assay plates using a Flying Reagent Dispenser. After 30 min incubation at room temperature, the luminescence intensity in the plates was measured using a ViewLux plate reader.
Potency is read from the fitted curve at half-maximal effect.

Compound | Potency
CCCc1ccc(N)cc1 | inactive
C=C1CC/C=C(\C)CC[C@@H]2[C@@H]1CC2(C)C | inactive
Cc1ccc(Nc2ccc(O)c3c2C(=O)c2ccccc2C3=O)cc1 | inactive
CCCCCCCC(=O)[O-].CCCCCCCC(=O)[O-].[Zn+2] | inactive
[Cl][In]([Cl])[Cl] | inactive
O=Cc1cc2ccccc2o1 | inactive
CC(=O)Nc1ncc([N+](=O)[O-])s1 | inactive
CCC(=O)OC(C)c1ccccc1 (stereo not given) | inactive
O=S(=O)(O)c1ccccc1 | inactive
Cc1cccc(C)c1NC(=O)CC12CCCN1CCC2 | inactive
CC(COCC(C)OC(=O)c1ccccc1)OC(=O)c1ccccc1 (stereo not given) | inactive
CCCCCCCOC(=O)c1ccccc1C(=O)OCCCCCCC | inactive
CC(=O)O[C@@H]1CC2C3CCc4cc(OC(=O)c5ccccc5)ccc4C3CCC2(C)[C@H]1OC(C)=O (stereo not given in full) | inactive
COc1ccc(COC(C)=O)cc1 | inactive
O=C(O)c1cc(N=Nc2ccc(S(=O)(=O)Nc3ccccn3)cc2)ccc1O | inactive
NCCC(O)(P(=O)(O)O)P(=O)(O)O | inactive
FC(F)(F)c1ccccc1-n1ccnc1 | inactive
O=C1OC(CN2CCOCC2)CN1/N=C/c1ccc([N+](=O)[O-])o1 (stereo not given) | inactive
CCOc1cc(NC(C)=O)ccc1C(=O)OC | inactive
CC(C)C(=O)O | inactive

Compound | Potency
CC(C)CCCC(C)CCCC(C)CCCCC(C)CCCC(C)CCCC(C)C (stereo not given) | inactive
COC(=O)c1ccc(C(=O)OC)cc1 | inactive
CC(C)Nc1ccccc1 | inactive
CCCCCCCCCCCCCCCC | inactive
CC(C)c1cccc(C(C)C)c1N | inactive
CC(=O)N[C@@H](Cc1ccc(O)cc1)C(=O)O | inactive
O=C(O)CONC(=O)c1ccccc1 | inactive
CCOC(=O)[C@H](CCc1ccccc1)N[C@@H](C)C(=O)N1Cc2ccccc2C[C@H]1C(=O)O | inactive
Cc1nc(C)c(C)nc1C | inactive
C1COCCO1 | inactive
CC(CCO)CCc1ccccc1 (stereo not given) | inactive
CN(C)CCCN(C)CCCN(C)C | inactive
C=CC(=O)NC(C)C | inactive
C=CC(=O)OCCCCCC | 363 nM (active)
Cc1ccc(N)cc1[N+](=O)[O-] | inactive
[O]=[Zr] | inactive
C=CCCC=C | inactive
O=C(Oc1ccccc1)c1ccc(O)cc1 | inactive
F[Si-2](F)(F)(F)(F)F | inactive
C=C(C)C(=O)OCCNC(C)(C)C | inactive
